According to PubChem BioAssay (NCATS):
Where “and” joins values, the source holds several entries; their conditions need not be identical. Equal entries are not always repeated. Results filed as inconclusive are left out. Calls of active or inactive are those of the source. Unless noted, calls follow the shape of the dose curve; as a rule, active = well fitted curve in the direction sought with a large enough effect; inconclusive = small, poorly fitted or top-dose-only effect, or another doubt; inactive = no such curve, though single readings can be large; an effect the other way counts as inactive or inconclusive.

Assays:
[1] = Cell Viability - BJ (AID 421; calls by dose curve;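 also: potency is read from the fitted curve at half-maximal effect; cells exposed to compound for 40 hours at 37 °C before readout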); details: BJ fibroblast viability, qHTS
Procedure, shortened: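 Cytotoxicity in human BJ foreskin fibroblasts is scored as loss of cellular ATP after a 40-hour exposure, measured by luciferase luminescence. Controls are DMSO and 100 uM tamoxifen.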

[2] = Cell Viability - SK-N-SH (AID 435; calls by dose curve;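 also: potency is read from the fitted curve at half-maximal effect; compound exposure lasted 40 h at 37 °C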); details: SK-N-SH neuroblastoma cell viability qHTS
Procedure, shortened: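 SK-N-SH human neuroblastoma cells (1500/well) were exposed to compounds in complete medium for 40 h at 37 °C, and intracellular ATP was then measured by CellTiter-Glo luminescence. AC50 was taken from Hill fits, normalized to DMSO and 100 uM tamoxifen.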

[3] = molecular target: Mitogen-activated protein kinase 10 (Mus musculus) (UniProt Q61831); assay: JNK3 AlphaScreen Assay (AID 530; active = well fitted curve in either direction with a large enough effect, not every such curve was filed as active;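 also: kinase came from lysate of stimulated human HepG2 cells; signal reports phosphorylation of biotinylated GST-cJun 1-79 at Ser73 with 10 µM ATP; % is scaled to controls: 0 for no effect and ±100 for the full control effect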); details: JNK3 lysate, c-Jun phosphorylation; series mostly up to 57.1 µM
Procedure, shortened: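 Phosphorylation of biotinylated GST-cJun(1-79) at Ser73 is measured by AlphaScreen proximity luminescence. Enzyme is JNK3 in HepG2 lysates activated with interleukin-1beta and tumor necrosis factor alpha; ATP is 10 uM final.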

[4] = Cell Viability - NIH 3T3 (AID 541); details: NIH 3T3 cell viability, qHTS; activity change, negative = cytotoxicity: at 92.2 µM (top of the series);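 also: plate controls were DMSO alone for no effect and tamoxifen positive control for full effect; nearly all actives have a fitted effect of over 25% in size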
Procedure, shortened: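 Cells seeded at 1000/well, rested 5 hr at 37 °C, then dosed and incubated 40 hr at 37 °C. CellTiter-Glo added, 20 min room temperature, luminescence read. AC50 by Hill fit.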

[5] = Cell Viability - Mesenchymal (AID 546); details: mesenchymal cells viability, qHTS; activity change, negative = cytotoxicity: at 91.7 µM (top of the series);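 also: cells exposed to compound for 40 hours before reading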
Procedure, shortened: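 In this qHTS cytotoxicity format, glomerulus-derived human mesenchymal kidney cells received compound for 40 hr, then luciferase-based ATP quantitation. Concentration-response data were fitted with the Hill equation.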

[6] = Cellular Toxicity (caspase-3) HepG2 (AID 654); details: HepG2 caspase-3 activation, luminescence, 0% = DMSO only, 100% = tamoxifen; series mostly up to 92.2 µM;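 also: cells exposed to compound for 16 hours before reading; 0% = DMSO alone and 100% = caspase signal from 100 µM tamoxifen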
Procedure, shortened: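 Caspase 3/7 activation in HepG2 is measured as rising luminescence after a 16 hr treatment at 37 °C. Values are scaled between DMSO basal and 100 uM tamoxifen, and AC50 is fitted with the Hill equation.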

[7] = Cellular Toxicity (caspase-3) HUV-EC-C (AID 656); details: HUV-EC-C cells, caspase-3 activation (apoptosis), vehicle = 0, 100 µM tamoxifen = 100%; series mostly up to 92.2 µM
Procedure, shortened: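 HUV-EC-C endothelial cells, 1000/well, were pre-incubated 5 hr at 37°C, then exposed to compounds for 16 hr at 37°C. Caspase-Glo 3/7 luminescence was read after 20 min at room temperature. AC50 came from Hill fits, normalized to DMSO and 100 uM tamoxifen.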

[8] = Cellular Toxicity (caspase-3) BJ (AID 658); details: BJ fibroblasts, luminescence, normalized: DMSO 0%, staurosporine 100%; series mostly up to 91.7 µM
Procedure, shortened: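 Plated BJ cells (1000/well) rested 5 hr, received compound for 16 hr at 37 °C, then Caspase-Glo 3/7 reagent for 1 hr at room temperature before luminescence reading.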

[9] = Cellular Toxicity (caspase-3) MRC-5 (AID 659); details: MRC-5 cells, luminescence, normalized: DMSO 0%, 10 µM staurosporine 100%; series mostly up to 91.7 µM
Procedure, shortened: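 Apoptosis readout in MRC-5 cells: luciferase light generated after caspase 3/7 cleaves a peptide-aminoluciferin substrate, measured post 16 hr compound incubation at 37 °C.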

[10] = Cellular Toxicity (caspase-3) Mesangial (AID 660); details: mesangial cells, normalized: DMSO 0%, 100 µM tamoxifen 100%; series mostly up to 91.7 µM;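 also: combined caspase 3 and 7 activity read by Caspase-Glo luminescence; cells exposed to compound for 16 h before the caspase read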
Procedure, shortened: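 Seed cells derived from normal human renal glomeruli, incubate 5 h, add compounds across concentrations and incubate 16 h at 37 °C. Caspase 3/7 activation is then quantified by luciferase light, with AC50 derived by Hill modeling.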

[11] = Cellular Toxicity (caspase-3) Hek293 (AID 664); details: HEK293 caspase-3 activation, DMSO = 0%, 100 µM tamoxifen = 100%; series mostly up to 92.2 µM;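 also: cells exposed to compound for 16 h at 37 °C before readout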
Procedure, shortened: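 qHTS, HEK293 (human embryonic kidney), 16 h cpd exposure in complete medium. Caspase-3/7 activation = luminescence increase; normalized to DMSO/100 uM tamoxifen; Hill-fit AC50.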

[12] = MultiTox-Fluor Cytotoxicity Assay - LYMP1-003 - Live Cells (AID 962); details: LYMP1-003 lymphoblastoid cells, MultiTox-Fluor live-cell protease fluorescence; series mostly up to 92.2 µM;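 also: 0% = DMSO only and full loss = 92 µM tetraoctylammonium bromide; cytotoxic hits lower the live-cell protease signal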
Procedure, shortened: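 Acute cytotoxicity is scored as a drop in live-cell protease activity in human lymphoblastoid LYMP1-003 cells after 16 hr compound exposure at 37 C. AC50 values come from Hill-equation modelling of concentration-response data.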

[13] = Cell Viability - LYMP1-003 - Assay at 40 hr (AID 964); details: LYMP1-003 lymphoblastoid viability; series mostly up to 92.2 µM; also: % is scaled to controls: 0 for no effect and ±100 for the full control effect; nearly all actives have a fitted effect of over 60% in size
Procedure, shortened: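 Luminescent ATP signal (CellTiter-Glo) served as the viability read-out after 40 hr compound treatment of human lymphoblastoid LYMP1-003 cells at 37 C. Decreases in ATP were fitted with the Hill equation to give AC50.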

[14] = Cell Viability - LYMP2-011 (AID 969); details: LYMP2-011 lymphoblastoid cells viability; series mostly up to 92.2 µM;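 also: 0% = DMSO only and full inhibition = 92 µM tetraoctylammonium bromide; nearly all actives have a fitted effect of over 60% in size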
Procedure, shortened: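 In this qHTS cytotoxicity format, compounds are tested across concentrations on human lymphoblastoid cells in complete medium for 24 hours at 37 C. Viability is taken as cellular ATP measured by luciferase luminescence.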

[15] = Cell Viability - LYMP2-013 (AID 970); details: LYMP2-013 lymphoblastoid cells viability; series mostly up to 92.2 µM;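 also: cells exposed to compound for 24 h at 37 °C; 0% = DMSO only and full inhibition = tetraoctylammonium bromide control; nearly all actives have a fitted effect of over 55% in size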
Procedure, shortened: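 Cytotoxicity is scored as a concentration-dependent drop in intracellular ATP in human lymphoblastoid cells after 24 hr compound exposure at 37 C. ATP is quantified by luciferase luminescence, and AC50 values come from Hill-equation modeling.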

[16] = Cell Viability - LYMP2-017 (AID 972); details: LYMP2-017 lymphoblastoid cell viability; series mostly up to 92.2 µM; also: % is scaled to controls: 0 for no effect and ±100 for the full control effect; nearly all actives have a fitted effect of over 55% in size
Procedure, shortened: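 Cytotoxicity is scored as a concentration-dependent drop in cellular ATP in a human lymphoblastoid line after 24 hr treatment at 37 C. Values are AC50s from Hill-equation modelling.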

[17] = Cell Viability - LYMP2-010 (AID 981); details: LYMP2-010 lymphoblastoid cell viability, qHTS; series mostly up to 92.2 µM; also: % is scaled to controls: 0 for no effect and ±100 for the full control effect; nearly all actives have a fitted effect of over 55% in size
Procedure, shortened: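 Steps: seed 2500 LYMP2-010 cells per well; incubate 5 hr at 37 C; add compound; incubate 24 hr at 37 C; add CellTiter-Glo, wait 30 min at room temperature; read luminescence. Concentration-response fitted to Hill equation for AC50.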

[18] = Cell Viability - LYMP2-012 (AID 982); details: LYMP2-012 lymphoblastoid cell viability qHTS; series mostly up to 92.2 µM;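 also: cellular ATP by luciferase luminescence where a drop means cytotoxicity; cells exposed to compound for one day before reading; 0% = DMSO only and full loss = 92 µM tetraoctylammonium bromide; nearly all actives have a fitted effect of over 55% in size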
[19] = qHTS Assay for Identification of Small Molecule Inducers of Hypoxia Response (AID 2120; active = well fitted curve in the direction sought with a large enough effect in the signal ratio, with a control signal flat, not every such curve was filed as active; the % refers to the signal ratio; also: 0% is about no effect); details: hypoxia response reporter cells, beta-lactamase ratio readout; series mostly up to 104 µM
Procedure, shortened: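 Cell-based qHTS for reporter induction: hypoxia response element controlled beta-lactamase in ME-180 cells. Compounds incubated 17 h at 37 degrees C; activity from blue/green (460/530 nm) ratio, inducers ranked by AC50.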

[20] = molecular target: Peroxisome proliferator-activated receptor alpha (Homo sapiens) (UniProt Q07869); assay: qHTS assay for small molecule agonists of the peroxisome proliferator-activated receptor alpha (PPARalpha) signaling pathway (AID 651778); details: PathHunter PPARalpha complementation, chemiluminescence, 6 h; max response: active compounds read high; also: % of control where 0% means no effect
Procedure, shortened: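 Cells plated at 2,000/well and held overnight at 37 C, 5% CO2, then compound added by pin tool for 6 hr; after PathHunter detection reagent and 60 min at room temperature, chemiluminescence from enzyme complementation was read.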

Peroxisome proliferator-activated receptor alpha (Homo sapiens), sequence (Q07869 whole entry, looked up): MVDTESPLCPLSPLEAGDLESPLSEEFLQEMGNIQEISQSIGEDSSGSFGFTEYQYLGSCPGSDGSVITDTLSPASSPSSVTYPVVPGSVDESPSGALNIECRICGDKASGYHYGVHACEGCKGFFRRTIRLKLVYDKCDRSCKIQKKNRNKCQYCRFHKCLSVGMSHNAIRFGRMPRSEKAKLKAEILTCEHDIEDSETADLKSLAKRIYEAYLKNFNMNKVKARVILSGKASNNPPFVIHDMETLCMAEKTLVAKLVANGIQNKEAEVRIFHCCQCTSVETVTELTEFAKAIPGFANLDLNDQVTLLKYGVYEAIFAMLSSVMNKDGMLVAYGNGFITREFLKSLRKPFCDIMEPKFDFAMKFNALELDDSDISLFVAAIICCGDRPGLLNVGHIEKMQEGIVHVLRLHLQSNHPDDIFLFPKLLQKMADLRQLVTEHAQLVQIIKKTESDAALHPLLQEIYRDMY

CC1(C)CC(N=C=O)CC(C)(CN=C=O)C1 (stereo unspecified)
inactive: Potency [1] > 92 µM | Potency [2] > 92 µM | Potency [3] | Potency [4] | activity change, negative = cytotoxicity [5] 8.39% | outcome [6] | outcome [7] | outcome [8] | outcome [9] | outcome [10] | outcome [11] | Potency [12] | Potency [13] | Potency [14] | Potency [15] | Potency [16] | Potency [17] | Potency [18] | outcome [19] | max response [20] -1.83% and -0.793%

CN(C)C(=O)c1ccc(-c2ccc3ncnc(Nc4ccc(F)cc4)c3c2)cc1
inactive: Potency [3]

ClCCCl
inactive: Potency [1] > 92 µM | Potency [2] > 92 µM | Potency [3] | Potency [4] | activity change, negative = cytotoxicity [5] 8.24% | outcome [6] | outcome [7] | outcome [8] | outcome [9] | outcome [10] | outcome [11] | Potency [12] | Potency [13] | Potency [14] | Potency [15] | Potency [16] | Potency [17] | Potency [18] | outcome [19] | max response [20] 1.65% and -1.11%

COC(=O)CCCCC(=O)OC
inactive: Potency [1] > 92 µM | Potency [2] > 92 µM | Potency [3] | Potency [4] | activity change, negative = cytotoxicity [5] 1.32% | outcome [6] | outcome [7] | outcome [8] | outcome [9] | outcome [10] | outcome [11] | Potency [12] | Potency [13] | Potency [14] | Potency [15] | Potency [16] | Potency [17] | Potency [18] | outcome [19] | max response [20] -1.36% and -1.93% and -0.772%

O=C(/C=C/c1ccc(O)c(O)c1)O[C@@H](C(=O)O)[C@@H](OC(=O)/C=C/c1ccc(O)c(O)c1)C(=O)O
inactive: Potency [1] > 92 µM | Potency [2] > 92 µM | Potency [3] | Potency [4] | activity change, negative = cytotoxicity [5] 11% | outcome [6] | outcome [7] | outcome [8] | outcome [9] | outcome [10] | outcome [11] | Potency [12] | Potency [13] | Potency [14] | Potency [15] | Potency [16] | Potency [17] | Potency [18] | outcome [19] | max response [20] -4.13%

OCCNCCO
inactive: Potency [1] > 92 µM | Potency [2] > 92 µM | Potency [3] | Potency [4] | activity change, negative = cytotoxicity [5] 11.5% | outcome [6] | outcome [7] | outcome [8] | outcome [9] | outcome [10] | outcome [11] | Potency [12] | Potency [13] | Potency [14] | Potency [15] | Potency [16] | Potency [17] | Potency [18] | outcome [19] | max response [20] 0.687% and 0.279%

CC(C)=CCCC(C)CCO (stereo unspecified)
inactive: Potency [1] > 92 µM | Potency [2] > 92 µM | Potency [3] | Potency [4] | activity change, negative = cytotoxicity [5] 5.35% | outcome [6] | outcome [7] | outcome [8] | outcome [9] | outcome [10] | outcome [11] | Potency [12] | Potency [13] | Potency [14] | Potency [15] | Potency [16] | Potency [17] | Potency [18] | outcome [19] | max response [20] -8.23% and 0.206%
